# Source: PubChem BioAssay (NCI)
# Where “and” joins values, the source holds several entries; their conditions need not be identical. Identical values can stand only once. About 83,000 compounds went through this panel and 20% of them were active in at least one assay; those are over-represented in the sample as a whole.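 Cell lines were cultured in 96-well plates, exposed to a single compound concentration, and assessed for percent growth 48 hours later.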 Calls of active or inactive are those of the source. How the source made its calls: active means growth percent below 10; inactive means the rest.
# Tests used:
# Experiment in all cases: NCI-60 one-dose screen, 48 h (100 = growth as untreated, 0 = no growth, -100 = all killed)
# [1] = tested on: BT-549 breast
# [2] = tested on: MDA-MB-435 melanoma
# [3] = tested on: MCF7 breast
# [4] = tested on: HCT-116 colon
# [5] = tested on: HCC-2998 colon
# [6] = tested on: KM12 colon
# [7] = tested on: SW-620 colon; conditions: 10 µM unless noted
# [8] = tested on: T-47D breast; conditions: 10 µM unless noted
smiles,measurement,setting,value
CC(C)(C)c1cc(NC(=O)Cc2ccc(-c3cnc4cc(-c5cnn(CCN6CCOCC6)c5)ccc4n3)cc2)no1,growth,[1]; 10 µM,22% (inactive)
same,growth,[1]; 30 µM,32.9% (inactive)
same,growth,[2]; 10 µM,19.1% (inactive)
same,growth,[2]; 30 µM,19.6% (inactive)
same,growth,[3]; 10 µM,35.4% (inactive)
same,growth,[3]; 30 µM,33.8% (inactive)
same,growth,[4]; 10 µM,14.9% (inactive)
same,growth,[4]; 30 µM,24.3% (inactive)
same,growth,[5]; 10 µM,40.3% (inactive)
same,growth,[5]; 30 µM,39.4% (inactive)
same,growth,[6]; 10 µM,8.46% (active)
same,growth,[6]; 30 µM,9.72% (active)
Cc1nnc(NC/C=C/c2ccccc2)s1,growth,[1]; 10 µM unless noted,97.6% (inactive) and 113% (inactive)
same,growth,[2]; 10 µM unless noted,110% (inactive) and 108% (inactive)
same,growth,[7],113% (inactive) and 105% (inactive)
same,growth,[3]; 10 µM unless noted,98.8% (inactive) and 96.2% (inactive)
same,growth,[4]; 10 µM unless noted,105% (inactive) and 100% (inactive)
same,growth,[5]; 10 µM unless noted,127% (inactive) and 102% (inactive)
same,growth,[6]; 10 µM unless noted,94.4% (inactive)
O=C1c2c(O)cc(O)cc2OC(c2ccc(O)c(O)c2)C1O (centres undefined),growth,[8],103% (inactive)
same,growth,[2]; 10 µM unless noted,111% (inactive)
same,growth,[3]; 10 µM unless noted,102% (inactive)
same,growth,[6]; 10 µM unless noted,114% (inactive)
CCN(CC)C(=O)c1cccnc1,growth,[1]; 10 µM unless noted,98.5% (inactive)
same,growth,[2]; 10 µM unless noted,97.9% (inactive)
same,growth,[7],106% (inactive)
same,growth,[3]; 10 µM unless noted,108% (inactive)
same,growth,[4]; 10 µM unless noted,105% (inactive)
same,growth,[5]; 10 µM unless noted,109% (inactive)
same,growth,[6]; 10 µM unless noted,104% (inactive)
Cc1nn(-c2ccccc2)nc1C(=O)Nc1ccccc1C(=O)NCC1CC1,growth,[8],76.8% (inactive) and 28.7% (inactive)
same,growth,[1]; 10 µM unless noted,123% (inactive) and 84.8% (inactive)
same,growth,[2]; 10 µM unless noted,102% (inactive) and 85.9% (inactive)
same,growth,[3]; 10 µM unless noted,81.1% (inactive) and 56.5% (inactive)
same,growth,[4]; 10 µM unless noted,63.9% (inactive) and -13.4% (active)
same,growth,[5]; 10 µM unless noted,102% (inactive) and 116% (inactive)
same,growth,[6]; 10 µM unless noted,117% (inactive) and 93.9% (inactive)
O=C=NC(c1ccccc1)(c1ccccc1)c1ccccc1,growth,[1]; 10 µM unless noted,103% (inactive)
same,growth,[2]; 10 µM unless noted,108% (inactive)
same,growth,[7],107% (inactive)
same,growth,[3]; 10 µM unless noted,102% (inactive)
same,growth,[4]; 10 µM unless noted,93.5% (inactive)
same,growth,[5]; 10 µM unless noted,111% (inactive)
same,growth,[6]; 10 µM unless noted,103% (inactive)
O=C(c1ccc(Cl)cc1)C(NCCO)c1ccc(Cl)cc1 (centres undefined),growth,[8],85.4% (inactive)
same,growth,[1]; 10 µM unless noted,104% (inactive) and 94.6% (inactive)
same,growth,[2]; 10 µM unless noted,97.9% (inactive) and 108% (inactive)
same,growth,[3]; 10 µM unless noted,103% (inactive) and 97.3% (inactive)
same,growth,[4]; 10 µM unless noted,102% (inactive) and 99.4% (inactive)
same,growth,[5]; 10 µM unless noted,101% (inactive)
same,growth,[6]; 10 µM unless noted,105% (inactive) and 101% (inactive)
CCC(O)c1ccccc1 (centres undefined),growth,[8],106% (inactive) and 102% (inactive)
same,growth,[1]; 10 µM unless noted,133% (inactive)
same,growth,[2]; 10 µM unless noted,89.8% (inactive) and 107% (inactive)
same,growth,[3]; 10 µM unless noted,103% (inactive) and 95.6% (inactive)
same,growth,[4]; 10 µM unless noted,86.7% (inactive) and 108% (inactive)
same,growth,[5]; 10 µM unless noted,-87.7% (active)
same,growth,[6]; 10 µM unless noted,116% (inactive) and 108% (inactive)
O=C(Oc1cccc(OC(=O)c2ccccc2)c1)c1ccccc1,growth,[1]; 10 µM unless noted,112% (inactive) and 90.8% (inactive)
same,growth,[2]; 10 µM unless noted,113% (inactive) and 99.8% (inactive)
same,growth,[7],85.8% (inactive) and 103% (inactive)
same,growth,[3]; 10 µM unless noted,78.7% (inactive) and 107% (inactive)
same,growth,[4]; 10 µM unless noted,89.2% (inactive) and 93.9% (inactive)
same,growth,[5]; 10 µM unless noted,96.3% (inactive) and 102% (inactive)
same,growth,[6]; 10 µM unless noted,87.9% (inactive)
O=C(Cc1cccc2ccccc12)N/N=C/c1ccc2c(c1)CCC2,growth,[1]; 10 µM unless noted,92.5% (inactive)
same,growth,[2]; 10 µM unless noted,7.56% (active)
same,growth,[7],54.8% (inactive)
same,growth,[3]; 10 µM unless noted,80.5% (inactive)
same,growth,[4]; 10 µM unless noted,66.4% (inactive)
same,growth,[5]; 10 µM unless noted,81.9% (inactive)
same,growth,[6]; 10 µM unless noted,54.3% (inactive)
CN1CCN(CCC=C2c3ccccc3Sc3ccc(S(=O)(=O)N(C)C)cc32)CC1,growth,[8],77.4% (inactive)
same,growth,[1]; 10 µM unless noted,67.9% (inactive) and 70% (inactive)
same,growth,[2]; 10 µM unless noted,12.8% (inactive) and 6.78% (active)
same,growth,[3]; 10 µM unless noted,41.2% (inactive) and 71.9% (inactive)
same,growth,[4]; 10 µM unless noted,39.5% (inactive) and 45.1% (inactive)
same,growth,[5]; 10 µM unless noted,13.9% (inactive) and 14.4% (inactive)
same,growth,[6]; 10 µM unless noted,68.7% (inactive) and 73.4% (inactive)
